# From PubChem BioAssay (NCI)
# This is part of a sample that, as a whole, favours compounds with a hit. Of some 79,000 tested, about 15% had one in any assay. Unmarked numbers belong to inactive results. The source made the active and inactive calls. No stated cut-off is given here; in the data, active means growth inhibition above about 70%; inactive means the rest.
# Key:
# [1] = NCI Yeast Anticancer Drug Screen. Data for the rad50 strain (AID 155);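 further: 0% = growth of vehicle-only cultures of the same strain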; conditions: S. cerevisiae rad50 strain growth inhibition; at 50.0 µM; active compounds read high
# Outline: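 Inhibition values express reduced yeast growth in compound-treated cultures relative to vehicle-treated controls.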
# [2] = NCI Yeast Anticancer Drug Screen. Data for the mec2-1 strain (AID 157); conditions: S. cerevisiae mec2-1 strain, at 50.0 µM, active compounds read high
# Outline: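 Readout is yeast growth inhibition, normalised to vehicle-treated controls, in the mec2-1 strain exposed to compound.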
# [3] = NCI Yeast Anticancer Drug Screen. Data for the sgs1 mgt1 strain (AID 161);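 further: 0% = growth of cultures given vehicle only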; conditions: S. cerevisiae sgs1 mgt1 strain, at 50.0 µM, active compounds read high
# Outline: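 Growth of a repair-deficient yeast mutant was monitored after compound treatment and expressed as inhibition relative to vehicle-treated cultures.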
# [4] = NCI Yeast Anticancer Drug Screen. Data for the cln2 rad14 strain (AID 165);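 further: 0% = growth equal to vehicle treated cultures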; conditions: S. cerevisiae cln2 rad14 strain, at 50.0 µM, active compounds read high
# Outline: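 Relative to vehicle controls, growth inhibition of compound-treated cln2 rad14 yeast was recorded.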
# [5] = NCI Yeast Anticancer Drug Screen. Data for the bub3 strain (AID 167); conditions: S. cerevisiae bub3 mutant strain, at 50.0 µM, active compounds read high
# Outline: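 Steps: expose the mutant yeast strain to compound; grow alongside vehicle-treated cultures; measure growth; express inhibition against the vehicle cultures.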
# [6] = NCI Yeast Anticancer Drug Screen. Data for the mlh1 rad18 strain (AID 175); conditions: S. cerevisiae mlh1 rad18 strain growth inhibition; at 50.0 µM; active compounds read high
# Outline: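 Test agents were incubated with a yeast strain of defined genotype (DNA damage repair defect). Inhibition of growth was derived by comparison with vehicle-exposed cultures.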
SMILES,growth inhibition [1],growth inhibition [2],growth inhibition [3],growth inhibition [4],growth inhibition [5],growth inhibition [6]
CC/C(Cl)=N\OC(=O)Nc1ccc(C#N)cc1,-44.8%,4.9%,-19.4%,13.8%,46.3%,-10.4%
CC(Cl)(CCl)C(=O)NCNC(=O)C(C)(Cl)CCl (stereo unspecified),51.5%,3.8%,8.2%,-19.1%,15.8%,28.2%
C/C(=N\NC(=S)N1CC2CCC(CC2)C1)c1cccc(C)n1,22.1%,-1.45%,18.8%,8.85%,18.4%,13.8%
C[C@H](C(=O)C12CC3CC(CC(C3)C1)C2)[C@H](O)c1ccccc1,5.85%,4.7%,-10.8%,17%,-11.5%,-18.2%
O=C(/C=C/c1ccncc1)c1ccccc1,0.4%,-9.3%,-1.85%,11.9%,-12.9%,1.75%
O=C(Nc1cccc([N+](=O)[O-])c1)N1CCCC1,-7.1%,-16.4%,-7.75%,-3.9%,-7.5%,-20.6%
Cc1[nH]c(=O)c(C#N)c(C)c1-c1ccccc1,16.8%,-3.9%,-4.9%,4.9%,-0.75%,1.85%
O=C(O)CCSc1ccccc1[N+](=O)[O-],31.6%,-8.6%,23.4%,-10.3%,-0.9%,19.9%
O=C1C=CC(=O)C2C1C21C2CCCC(C2)C2CCCC1C2 (stereo unspecified),-11.2%,16.3%,4.05%,-23%,-0.65%,20.1%
CC1=C[P+](c2ccccc2)(c2ccccc2)C=C(C)O1,8.9%,3.55%,12.6%,0.65%,4.5%,4.25%
CN(Cc1ccccc1)C(=O)NC1CCCCC1,2.3%,0.05%,4.8%,-22.8%,3.4%,2.55%
Cc1nc(N)c(N2CCN(Cc3ccccc3)CC2)c(=O)[nH]1,-26.4%,1.85%,-33.9%,16.8%,29.6%,-25.3%
COC(=O)C1(NC(=O)C2(N3C(=O)c4ccccc4C3=O)CCCC2)CCCC1,-7.95%,-0.95%,-12.7%,-9.45%,-17.9%,1.6%
CCCCNc1ccc2c(C)cc(=O)oc2c1,-22.9%,-30.6%,-16.9%,0.7%,-21.4%,-17.4%
COc1cc(/C=N\NS(=O)(=O)c2ccc(N)cc2)ccc1O,10.1%,-18.3%,5.05%,9.55%,-24.8%,17.1%
c1ccc2c(c1)cc1n2CCc2c-1[nH]c1ccccc21,26.2%,18.6%,4.2%,18.1%,19.9%,20.9%
COc1ccc(/C=[N+](\[O-])c2ccccc2)cc1 (tested in a mixture with another compound),-2%,8.2%,4.1%,0.4%,-10.8%,8.35%
C(=C1\COC(c2ccccc2)=N1)/c1ccc2c(c1)OCO2,-13.2%,14.8%,13.8%,-19.6%,-5%,26.9%
CC(=O)CC(=O)N1CCN(C(=O)CC(C)=O)C(C)C1 (stereo unspecified),-7.95%,-58.5%,6.05%,1.8%,-11.7%,-6.75%
CCSC1(SCC)C2(CCCCC2)C(=O)C12CCCCC2,-5.55%,17.1%,9.1%,-12.1%,13.1%,78.1% (active)
O=C(O)C1(C(=O)O)CCCCC1.[NH-]CC1(C[NH-])CCCCC1.[Pt+2],21.8%,9.95%,27.8%,21.1%,5.85%,14.9%

SMILES,growth inhibition [1],growth inhibition [2],growth inhibition [3],growth inhibition [4],growth inhibition [5],growth inhibition [6]
COC(=O)c1cccc2cnccc12,2.2%,-5.7%,3.6%,-48%,7.65%,3.75%
COc1ccccc1C1OC2=C(Nc3ccc(Cl)cc3N2)C1=O (stereo unspecified),-6.5%,-17.8%,-17.5%,-7%,-23.7%,-2.95%
COc1cc(C(=O)NO)c(Br)c(OC)c1OC,-3.5%,9.5%,-4.35%,-5.6%,-7.2%,-3.7%
COc1ccc(/C(Cl)=C(\CNc2ccccn2)c2ccccc2)cc1OC,-14.4%,-21.9%,-39.9%,-22.7%,2.3%,-34.1%
O=C1C(=O)N(CN2CCCCC2)c2ccccc21,10.4%,-40.9%,26.4%,10.9%,22.4%,17.9%
O=C(O)Cc1ccc(Oc2ccc(CC(=O)O)cc2)cc1,-4.15%,-9.5%,1.85%,-48.8%,-8.75%,0.55%
Cc1cc2c(cc1C)NC1=C(N2)OC(c2ccc(C3OC4=C(Nc5cc(C)c(C)cc5N4)C3=O)cc2)C1=O (stereo unspecified),32.2%,14.8%,9.95%,16.5%,0.75%,29.6%
CCOC(=O)NC(Nc1ccc(C(=O)O)cc1)(C(F)(F)F)C(F)(F)F,-5.75%,-10.8%,-38.5%,18.6%,4.65%,11.4%
CN(C(=S)NNC(=O)C1CCC(=O)N1)c1ccccc1 (stereo unspecified),23.2%,-2%,3.3%,13.7%,21.4%,26.9%
O=C1c2cccc3c(Br)ccc(c23)C(=O)N1C1CCCCCCCCCCC1,99.2% (active),99.5% (active),99.5% (active),98.5% (active),99.2% (active),99.5% (active)
Cc1[nH]c2ccccc2c1C(c1cc(Cl)cc(Cl)c1O)c1c(C)[nH]c2ccccc12,29.8%,26.1%,25.8%,-1.9%,-5.05%,37.8%
Cn1cc(S(=O)(=O)NC(=O)Nc2ccc(Cl)cc2)c2ccccc21,-19.4%,-9.85%,-1.05%,29.7%,-20.1%,-13.9%
CC1CNCC(C)N1C(=O)c1ccccc1 (stereo unspecified),3.85%,5.15%,-7.7%,3.25%,1.5%,-39.5%
O=C(N/N=C/c1ccc(O)cc1)c1ccccc1NC(=O)C1CC1,3.25%,23.7%,18.9%,2.55%,-0.85%,-21.1%
COc1cc(/C=C(\OC(C)=O)c2ccc3c(c2)OCO3)cc(OC)c1OC,-5%,-0.95%,33.2%,13.6%,44%,-19.1%
CCCN(CCC)NC(=O)c1ccc(N=NN(C)C)cc1,0.15%,32.8%,8.4%,-5.3%,39.9%,21%
Cn1c2ccccc2c2ccc3c(c21)C(=O)C(c1ccccc1)=CC3=O,19.7%,-21.2%,-10.3%,17.6%,-28.3%,-5.85%
[O-][N+](=Nc1ccccc1Cl)c1ccccc1Cl,44%,16%,62.7%,4.15%,28.2%,31.2%
Clc1ccc(N=CNc2ccc(Cl)cc2)cc1,-10.2%,-2.85%,-6.55%,-14.2%,43.2%,-2.35%
Cc1ccc(N/N=c2\c3nc4ccccc4nc2n(-c2ccccc2C)c(=S)n3-c2ccc(C)cc2)cc1,-19.6%,-14.3%,1.15%,-18.7%,0.8%,-29.5%
